The source made the active and inactive calls. No stated cut-off is given here; in the data, active means IC50 below about 9 µM; inactive means the rest.

IC50 data for three compounds are collected here from PubChem BioAssay AID2165 (The Scripps Research Institute Molecular Screening Center, 2009).

For this experiment, the system named is Ba/F3 Cytotoxicity. Nature of the experiment: JAK2V617F kinase, IRF1 reporter and Ba/F3 cytotoxicity panel, late-stage follow-up, HEL and Ba/F3 cells (AID 2165).
As to `N#CC(C#N)=Cc1ccc(O)c(O)c1`, the IC50 (commonly the point on the concentration scale where inhibition reaches its midpoint) is 2.56 µM (active).

With `CC(C)[C@@H](CO)Nc1nc(Nc2cccc(Cl)c2)c2ncn(C(C)C)c2n1`, the IC50 was 0.95 µM (active).

Consider `N#CC(C#N)=Cc1cc(O)c(O)c(I)c1`, for which the concentration for half-maximal inhibition (IC50) was 8.99 µM (active).
